Measurements reported in PubChem BioAssay AID430 (Sanford-Burnham Center for Chemical Genomics, 2006).
The whole screen tested about 63,000 compounds, of which about 1,100 (1.7%) were called active. Shown is part of a subset that was picked to be rich in actives. Results with a measured potency or affinity are listed apart. Values without a mark were called inactive. No stated cut-off is given here; in the data, active means cytotoxicity above about 50%; inactive means the rest.

Assay: cytotoxicity in HPDE-C7 cells, cell-based, fluorescence, HTS (AID 430);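 further: cells exposed to compound for 48 hours before viability readout; 0% = vehicle and 100% = reference cytotoxic drug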
Settings: HPDE-C7 pancreatic duct cells viability, at 10 µM, stronger effect = higher value

SMILES | cytotoxicity
COc1ccccc1N1CCN(C(=O)Nc2cccc(C)c2)CC1 | -2.6%
COCCCn1c2nc3ccccc3nc2c2c(=O)n(Cc3ccccc3Cl)cnc21 | -8.1%
C=CCn1c(O)c(C2=c3ccccc3=NC2=O)sc1=Nc1ccc(O)cc1 | 111% (active)
O=C(CSc1nc2ccccc2o1)Nc1ccccc1 | -13.9%
COc1ccc(NC(=O)C2CCN(S(=O)(=O)c3cccc4cccnc34)CC2)cc1 | -6.3%
CC1=C(C(=O)Nc2ccccn2)C(c2ccc(F)cc2)n2ncnc2N1 (stereo not given) | -6%
O=C1c2ccccc2NC(c2ccccn2)N1c1ccc(Cl)cc1 (stereo not given) | -4.1%
O=C(NCCC1=CCCCC1)C1CCCN(S(=O)(=O)c2cnc[nH]2)C1 (stereo not given) | -2.1%
COc1nc(-c2ccccc2)cc(C(F)(F)F)n1 | -11.8%
O=C(c1cc(-c2cccs2)on1)N1CCc2ccccc2C1 | 2.3%
CCCN(CCC)S(=O)(=O)c1ccc(C(=O)Nc2nnc(-c3cccc(OC)c3)o2)cc1 | 66.4% (active)
N#CC(C(=O)NCc1ccccc1)c1nc2ccccc2nc1N1CCCC1 (stereo not given) | -2%
CC(=O)C1=C(C)NC(SCC(=O)c2ccccc2)=C(C#N)C1CC(C)C (stereo not given) | 8.5%
COc1cccc(CN(Cc2cccnc2)S(=O)(=O)c2ccc(-n3cnnn3)c(C)c2)c1 | 4.5%
O=C(Nc1nc(-c2cccnc2)cs1)c1ccc(S(=O)(=O)N2CCOCC2)cc1 | -18.5%
Fc1ccc(-c2cc3nc(-c4ccccc4)cc(N4CCN(CCN5CCOCC5)CC4)n3n2)cc1 | 53% (active)
COCCCNC(=O)CN(Cc1ccc(Cl)cc1)S(C)(=O)=O | -2.6%
COc1ccc(NS(=O)(=O)c2ccc(Oc3ncccn3)cc2)cc1 | 17.1%
CCCCOC(=O)n1c(=O)oc2cc(S(=O)(=O)N3CCCCC3)ccc21 | 4.7%
CCCCN(Cc1ccccc1)c1ncnc2nc[nH]c12 | -1%
COc1cc2c3c(c1)C1(C(=O)N3C(C)(C)C=C2C)C(C#N)=C(N)Oc2cc(O)ccc21 (stereo not given) | -9.2%
Cc1ccccc1CN1C(=O)C2(OCCCO2)c2ccccc21 | -4%
O=C(COc1ccccc1)N1CCN(c2ncnc3c2cnn3-c2ccccc2)CC1 | -0.4%
CC(C)Cc1nc(N2CCCCC2)c(C#N)c2c1CCC2 | 11.9%

SMILES | cytotoxicity
Cc1ccc(Cc2c(C)nc3nc(SCC(=O)NCc4ccco4)nn3c2C)cc1 | 61.8% (active)
COc1ccccc1-n1c(SCC(=O)N2CCCCC2)nc2cccnc21 | -11.8%
COc1ccccc1Cn1c(=O)c2ccccc2n2c(Sc3ncnc4sccc34)nnc12 | 38.5%
CCC(=O)Nc1ccc(NC(=O)c2cc3ccccc3o2)cc1 | -18.1%
O=C(Nc1ccc(Cl)c(Cl)c1)N1CCSC1c1ccco1 (stereo not given) | 62.5% (active)
N#CCC(=O)N1CCn2c1nc1ccccc12 | -11.2%
COc1ccc(C(=O)OCC(=O)NCc2ccco2)cc1OC | -14.8%
C=C(C)COc1ccc(-c2nc(N)ncc2-c2ccc(OC)cc2)c(O)c1 | 70.7% (active)
Cc1cc(=O)[nH]c(SCc2cc(=O)n3nc(C)sc3n2)n1 | 2.5%
COc1cccc(C2C3=C(N=C4SCC(=O)N42)c2ccccc2CC3)c1OC (stereo not given) | -2.4%
Cn1c(=O)cc(SCC(=O)NCc2ccco2)c2ccccc21 | -4.4%
CCOC(=O)c1c(C2COc3ccccc3O2)csc1N (stereo not given) | -2.8%
O=S(=O)(c1ccccc1)N1CCN(C2CCN(Cc3ccccc3)CC2)CC1 | 22.9%
O=C(c1cnn2c(C(F)(F)F)cc(-c3ccco3)nc12)N1CCCc2ccccc21 | 4.7%
Cc1cc2cc(CN(C(=O)C3CC3)C3CCCC3)c3nnnn3c2cc1C | -22.1%
COc1ccccc1N1CCN(CC(=O)Nc2cc(C)nn2-c2nc(C)cc(C)n2)CC1 | 52.4% (active)
N#CCSc1n[nH]c2nc3c(c(=O)n12)C1(CCCC1)Cc1ccccc1-3 | 54.9% (active)
O=C(c1cccs1)N(Cc1cccc(Cl)c1)C1CCS(=O)(=O)C1 (stereo not given) | -4.1%
Cc1ccc(C2CC(=O)c3cnc(N4CCN(c5ccccc5)CC4)nc3C2)cc1 (stereo not given) | 9.3%
CCOC(=O)c1sc(Nc2nc3c(OC)cccc3s2)nc1C | 63.9% (active)
CN(C)c1ccc(-c2nn3c(-c4ccncc4)nnc3s2)cc1 | -9.1%
O=S(=O)(c1cccc2cccnc12)N1CCc2ccccc21 | -5.3%
COc1ccc2[nH]c(=O)c(CN(Cc3nnnn3Cc3ccc(F)cc3)CC3CCCO3)cc2c1 (stereo not given) | -39.9%
Oc1ccc(Br)cc1-c1cc(-c2ccccc2F)[nH]n1 | 12.4%

SMILES | cytotoxicity
Cc1cc2ccccc2n1CCNC(=O)c1ccc(S(=O)(=O)N2CCOCC2)cc1 | -3.1%
COc1cccc2c1C(=O)c1c(O)c3c(c(O)c1C2=O)C[C@@](O)(C(C)=O)C[C@@H]3O[C@H]1C[C@H](N)[C@H](O)[C@H](C)O1 | 108% (active)
CCOC(=O)Cc1csc(NC(=O)CSc2ncnc3c2cnn3-c2ccccc2Cl)n1 | 57.4% (active)
CCc1n[nH]c2c1/C(=N\O)CC(c1ccccc1)C2 (stereo not given) | -1.4%
Cc1cc2c(c(=O)n1CCN(C)C)C(c1ccncc1)C(C#N)=C(N)O2 (stereo not given) | 13.1%
c1ccc(COc2ccc(OCCCn3cncn3)cc2)cc1 | -20.8%
CCOc1ccc(NS(=O)(=O)c2cc(Cl)ccc2OC)cc1 | -8.2%
c1coc(-c2nnc(SCc3nc4ccccc4[nH]3)o2)c1 | 65.9% (active)
COC(=O)c1nc2nc(C)cc(C(F)(F)F)n2n1 | -8.4%
CCCN(C(=O)Cc1nc(N)n[nH]1)C1(C(=O)Nc2c(C)cccc2C)CCCCC1 | -7.4%
O=C(Nc1ccc(Cl)cc1)N1CCN(c2ccc3nnc(-c4ccc(F)cc4)n3n2)CC1 | 69.6% (active)
COc1ccc(S(=O)(=O)n2nc(OC(=O)c3c(-c4ccccc4Cl)noc3C)cc2N)cc1 | 63.1% (active)
Cc1nnc2sc(-c3csc4c3CCCC4)nn12 | -4.3%
O=C(c1ccccc1)N(Cc1ccc(F)cc1)C1CCS(=O)(=O)C1 (stereo not given) | -9.7%
CCOc1ccc(N2C(=O)CC(SC(=NC)Nc3cccc(F)c3)C2=O)cc1 (stereo not given) | -18.7%
COc1ccc(-c2noc(C3CCCN(C(=O)c4cccs4)C3)n2)cc1 (stereo not given) | -9%
Cc1nc2cc(C(F)(F)F)ccc2n1C1CCN(CC(=O)N2CCOCC2)CC1 | 1.2%
Cc1nc2sc3c(c2c(=O)o1)CCCC3 | 0%
COc1ccc(C2C3=C(CC(c4ccco4)CC3=O)Nc3ccccc3N2C(C)=O)cc1 (stereo not given) | -12.7%
CC(C)n1c(SCC(N)=O)nc2c1c(=O)n(C)c(=O)n2C | -8.7%
Cc1ccc(C(=O)CC(C(=O)O)n2ccc(C)n2)cc1 (stereo not given) | 4%
CCOC(=O)c1sc(NC(=O)CSc2nc3c(cc2C#N)CCC3)c(C#N)c1C | 4.5%
COc1ccccc1-c1cc(C(F)(F)F)nc(S(=O)(=O)CCCC(=O)N2CCCCC2C)n1 (stereo not given) | 88.8% (active)
CCOC(=O)CCc1nn(C)c(=O)c2ccccc12 | -11.1%

SMILES | cytotoxicity
CN(C)c1ccc(CNC(=O)C2CCN(S(=O)(=O)c3ccc4c(c3)CCC(=O)N4)CC2)cc1 | 3.1%
Cc1ccc(Cl)cc1N1CCN(C(=O)C2CCN(c3nnc(-n4cccc4)s3)CC2)CC1 | 43.7%
O=C(Cn1cnc2ccccc2c1=O)NCc1ccco1 | -1%
Cc1c(C(=O)Nc2ccc(F)cc2)oc2ccc(S(=O)(=O)N3CCC4(CC3)OCCO4)cc12 | 11.5%
Cc1ccc(NC(=O)N2CCCC2C(=O)NCCc2ccccc2)cc1 (stereo not given) | -9.2%
Cc1ccc2[nH]c(=O)c(CN(Cc3ccccc3)Cc3nnnn3C3CCCC3)cc2c1 | 39.3%
O=C(O)CC1C(=O)NCCN1C/C=C/c1ccccc1 (stereo not given) | -5.3%
Cc1ccc(C)c(N2CCN(C(c3ccncc3)c3nnnn3Cc3ccccc3)CC2)c1 (stereo not given) | 27.4%
Cn1cccc1C(=O)OCc1cc(Cl)cc2c1OCOC2 | 1.1%
O=C(c1ccco1)N1CCN(C(=O)c2cccc3c2C(=O)N(C2CCCCC2)C3)CC1 | -10%
CC1=C(C(=O)NC(C)c2ccc3c(c2)OCCO3)C2(CCC(C)CC2)OC1=O (stereo not given) | 10.7%
COc1ccc(C2(CNC(=O)c3ccc(Br)o3)CCOCC2)cc1 | -0.2%
CCN(CCCNC(=O)Cn1ncc2c(=O)oc3ccccc3c21)c1cccc(C)c1 | 55.1% (active)
FC(F)(F)c1cc(-c2cccs2)nc(N2CCOCC2)n1 | -7.3%
CC(C)n1c(Nn2cnnc2)nc2ccccc21 | 3.1%
CCOc1ccc(-c2nc(N)ncc2-c2ccccc2)c(O)c1 | 2.3%
c1ccc(Nc2nc(N3CCOCC3)nc(N3CCOCC3)n2)cc1 | 3.2%
CC(=O)N1CCN(S(=O)(=O)c2ccc(C)cc2)C1C(C)C (stereo not given) | 11%
Cc1ccc(-c2cc(-c3ccc(F)cc3)nc(N)c2C#N)o1 | 20.1%
Cn1cccc1Cc1nnc(SCC(=O)Nc2ccccc2)n1-c1ccc(F)cc1 | 0%
Cc1ccc(S(=O)(=O)NCC(=O)N2CCCCC2)cc1 | -15.4%
COc1cc2c(C#N)c(N3CCN(c4ccccc4OC)CC3)nc(N)c2c(N)n1 | 54.8% (active)
CCC(C)C(NC(=O)C1CCC(C)CC1)C(=O)NC(C(=O)OC)C(C)C (stereo not given) | -5.2%
